Our source for the activation, Potency and viability values is PubChem BioAssay (NCATS).

Values joined by “and” are separate entries in the source; they are usually repeats but may differ in a detail not shown here. Equal values may be shown once. Results filed as inconclusive are left out. A number with no mark means an inactive call. Active and inactive are the calls of the source. Unless noted, calls follow the shape of the dose curve; as a rule, active = well fitted curve in the direction sought with a large enough effect; inconclusive = small, poorly fitted or top-dose-only effect, or another doubt; inactive = no such curve, though single readings can be large; an effect the other way counts as inactive or inconclusive.

Assay [1] has as its target Cellular tumor antigen p53 (Homo sapiens) (UniProt P04637). Put plainly: Primary qHTS for small molecule compounds that upregulate eGFP-tagged delta133p53alpha (in N-terminal) cells. (AID 2060322). Also: nearly all actives have a fitted effect of over 75% in size. Also: potency is read from the fitted curve at half-maximal effect.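 As to activation: cells pre-induced with doxycycline then dosed without doxycycline; series mostly up to about 56 µM; 0% = DMSO vehicle and 100% = reference activator.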 The note with it: NCI-H358 eGFP-delta133p53alpha fluorescence, 24 h; activation: hits give high values. Put shortly:
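NCI-H358 cells pre-induced 24 h with 10 ng/ml doxycycline for eGFP-delta133p53alpha, plated dox-free and exposed 24 h at 37C to titrated compounds. Fixed, Hoechst-stained; gated GFP peak intensity by laser scanning cytometry, normalized to DMSO (0%) and 57.5 uM 5-azacytidine (100%).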
In general terms: Quantitative high-throughput screening tests each substance at several concentrations.

In assay [2] the target is Aldehyde dehydrogenase, mitochondrial (Homo sapiens) (UniProt P05091). In words: qHTS for Inhibitors of the Aldehyde Dehydrogenase Family (ALDH2) Validation screens (AID 2061302; active = well fitted inhibition curve with a large enough effect; title and protocol of this record describe different tests;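 also: plate controls were DMSO vehicle for no effect and maximal DPI positive control response for full effect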).
Assay [3] deals with Retinaldehyde dehydrogenase 3 (Homo sapiens) (UniProt P47895). Put plainly: qHTS for Inhibitors of the Aldehyde Dehydrogenase Family (ALDH1A3) Validation screen (AID 2061312). Also: % is scaled to controls: 0 for no effect and ±100 for the full control effect; nearly all actives have a fitted effect of over 45% in size.
Assay [4] can be described thus: BET inhibitor-based combinations targeting novel dependencies in MECOM-rearranged (r) AML: SET-2 cell line (AID 2202231).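 Also: plate controls were DMSO treated cells for no effect and wells without cells for full effect; nearly all actives have a fitted effect of over 35% in size.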 Conditions: SET-2 AML cells viability, CellTiter-Glo luminescence, 48 h; viability: hits give low values, series mostly up to about 46 µM. Put shortly:
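500 cells/well; 11-pt dose curve; 48 h, standard incubator; CellTiter-Glo luminescence after 15 min RT; DMSO/empty-well normalization; AUC plus Z-AUC (mean-centered within each line).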
(ATP-based viability assays read luminescence as a measure of living cells.)

Assay [5] is described as follows: BET inhibitor-based combinations targeting novel dependencies in MECOM-rearranged (r) AML: MV-4-11 cell line (AID 2202233). Also: potency is read from the fitted curve at half-maximal effect; nearly all actives have a fitted effect of over 45% in size. Put shortly:
(§1)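 Cells were plated at 500 per well and exposed to each drug across an 11-point dose range for 48 hr at standard incubator conditions. Viability was read by CellTiter-Glo luminescence, and activity was expressed as AUC and per-cell-line Z-transformed AUC.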

Assay [6] is described as follows: BET inhibitor-based combinations targeting novel dependencies in MECOM-rearranged (r) AML: HNT-34 cell line (AID 2202234). Also: potency is read from the fitted curve at half-maximal effect; nearly all actives have a fitted effect of over 35% in size. Put shortly:
as §1

The nature of assay [7]: BET inhibitor-based combinations targeting novel dependencies in MECOM-rearranged (r) AML: UCSD-AML1 cell line (AID 2202235). Also: potency is read from the fitted curve at half-maximal effect; nearly all actives have a fitted effect of over 40% in size. The essentials: as §1

Chain of Cellular tumor antigen p53 (Homo sapiens) (P04637 whole entry, looked up): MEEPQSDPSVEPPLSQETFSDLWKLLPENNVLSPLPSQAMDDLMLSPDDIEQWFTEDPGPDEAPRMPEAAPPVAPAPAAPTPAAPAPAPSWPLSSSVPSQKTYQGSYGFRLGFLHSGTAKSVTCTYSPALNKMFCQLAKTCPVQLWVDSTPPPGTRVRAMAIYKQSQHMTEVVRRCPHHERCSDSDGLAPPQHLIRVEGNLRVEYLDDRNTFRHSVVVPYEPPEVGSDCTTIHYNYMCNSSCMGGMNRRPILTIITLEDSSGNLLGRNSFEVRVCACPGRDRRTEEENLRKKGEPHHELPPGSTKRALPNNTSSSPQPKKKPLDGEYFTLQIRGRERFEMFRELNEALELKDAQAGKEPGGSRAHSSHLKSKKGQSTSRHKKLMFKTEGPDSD

Turning to `O=c1cc(-c2ccc(O)cc2)oc2cc(O)cc(O)c12`, the activation in assay [1] was -19.8% and -40.1%. For the same compound, the Potency entry in assay [2] and in assay [3] was “inactive” each time.
With `NCCCC(=O)O`, the activation in assay [1] is -3.84%. Moreover, the Potency entry in assay [2] and in assay [3] was “inactive” in each case.
As to `COC1(C2=NCCN2)COc2ccccc2O1` (stereo not given), the activation in assay [1] is -0.599%. Further, the Potency result in assay [2] and in assay [3] was “inactive” each time.
Consider `CC12C(=O)OC(=O)C1(C)C1CCC2O1` (stereo not given), for which the Potency in assay [1] is 1.69 µM (active). Besides, the Potency entry in assay [2] and in assay [3] was “inactive” in each case.
As to `CNCCC=C1c2ccccc2CCc2ccccc21`, the activation in assay [1] was 33%. Also, the Potency entry in assay [2] and in assay [3] was “inactive” in each case.
With `O=C1NCN(c2ccccc2)C12CCN(CCCC(c1ccc(F)cc1)c1ccc(F)cc1)CC2`, the activation in assay [1] is -12.6% and -53.2%. The Potency result in assay [2] and in assay [3] was “inactive” in each case.
Turning to `CC(C)(C)c1ccc(C(O)CCCN2CCC(C(O)(c3ccccc3)c3ccccc3)CC2)cc1` (stereo not given), the activation in assay [1] was 5.86% and -0.341%. For the same compound, the Potency result in assay [2] and in assay [3] was “inactive” in each case.
Take `COc1cc2nc(N3CCN(C(=O)c4ccco4)CC3)nc(N)c2cc1OC`: in assay [1], the activation was 2.51% and 14.7% and 81.5%. In addition, the Potency result in assay [2] and in assay [3] was “inactive” throughout.
Turning to `CCCC(CCC)C(=O)OC1CC2CCC(C1)[N+]2(C)C` (stereo not given), the activation in assay [1] was -17.7%. For the same compound, the Potency entry in assay [2] and in assay [3] was “inactive” throughout.
For the compound `CC(C)C[C@H](NC(=O)[C@H](O)[C@H](N)Cc1ccccc1)C(=O)O`, the activation in assay [1] is 3.56%. The Potency result in assay [2] and in assay [3] was “inactive” throughout.
Take `CN(C)CCOC(C)(c1ccccc1)c1ccccn1` (stereo not given): the activation in assay [1] is -7.21%. The Potency entry in assay [2] and in assay [3] was “inactive” each time.
A word on the viability: it is a per cent measure of how many cells are alive, often set against a control. Take `Nc1nc2ccc(OC(F)(F)F)cc2s1`: the activation in assay [1] was -8.55% and 47.5%. Further, the Potency result in assay [2] and in assay [3] was “inactive” throughout. Further, in assay [4], the viability is 89.4%. Besides, the figures for the Potency in assay [5], in assay [6] and in assay [7] were 23.5 µM (active), 16.6 µM (active) and 26.3 µM (active), respectively.
